How the values were obtained:
[1] = biological target: T1, Aspartate--tRNA(Asp/Asn) ligase (Mycobacterium tuberculosis (strain ATCC 25618 / H37Rv)) (UniProt P9WFW3); experiment: Assay for Asp RNA synthetase-1 from Mycobacterium tuberculosis; format: functional; parameters: scale not given: direction of the effect not stated beside the values; settings: 30 µM; also: in the data most compounds retested in dose-response had high values
T1 sequence (whole entry): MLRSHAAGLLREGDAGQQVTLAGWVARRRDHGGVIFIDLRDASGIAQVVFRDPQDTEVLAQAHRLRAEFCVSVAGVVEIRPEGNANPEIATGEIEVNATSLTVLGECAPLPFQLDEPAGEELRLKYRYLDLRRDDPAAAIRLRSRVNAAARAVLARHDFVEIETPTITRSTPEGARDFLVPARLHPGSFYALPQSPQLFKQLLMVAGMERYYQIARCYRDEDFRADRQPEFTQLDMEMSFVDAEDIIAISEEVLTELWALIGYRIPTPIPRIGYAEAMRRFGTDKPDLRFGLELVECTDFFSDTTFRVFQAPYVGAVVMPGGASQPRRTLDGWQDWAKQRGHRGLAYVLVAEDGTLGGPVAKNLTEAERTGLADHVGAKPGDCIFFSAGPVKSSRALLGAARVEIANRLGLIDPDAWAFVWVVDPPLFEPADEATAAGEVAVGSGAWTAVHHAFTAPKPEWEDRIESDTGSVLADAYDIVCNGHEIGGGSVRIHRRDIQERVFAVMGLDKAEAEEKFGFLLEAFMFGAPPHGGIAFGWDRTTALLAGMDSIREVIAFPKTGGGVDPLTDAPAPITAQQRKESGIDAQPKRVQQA

[2] = biological target: Shiga toxin 2 (Escherichia coli O157:H7) (UniProt P09385+P09386); experiment: E. coli 0.157:H7 Shiga Toxin SOP - stx2 screening assay; format: functional; parameters: scale not given: direction of the effect not stated beside the values; settings: 30 µM

| SMILES | Percent Effect [1] | Percent Effect [2] |
| --- | --- | --- |
| Cc1ccc(NC(=O)c2n[nH]c(-n3cnnc3)n2)cc1C | 4.15% | -18.5% |
| COc1ccc(C2SC(C)=Nc3c2c(=O)[nH]n3C2CCCCC2)cc1O (stereo not drawn) | 3.89% | -40% |
| COc1cccc(C(=O)N2CCCCC2CNC(N)=O)c1 (stereo not drawn) | 3.2% | 26.9% |
| CC(Cn1ccnc1)NC(=O)NCCNC(=O)C(C)C (stereo not drawn) | 1.08% | 11.8% |

Reference: ChEMBL document CHEMBL3988442, “University of Dundee, Small-Polar-MMV Screening Library” (2021)
